Measured values reported in PubChem BioAssay (Tox21).
The source made the active and inactive calls. Unless noted, calls come from the whole dose curve; as a rule, active = well fitted curve in the direction sought with a large enough effect in the repeat runs; inconclusive = weak or mixed curves; inactive = no such curve, though single readings can be large; an effect the other way counts as inactive or inconclusive.

How the values were obtained:
[1] = qHTS assay for small molecules that induce genotoxicity in human embryonic kidney cells expressing luciferase-tagged ATAD5 (AID 651632); note: nearly all actives have a fitted effect of over 15% in size
Summary of the method: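 Concentration-response screen for ATAD5 upregulation in HEK293T luciferase reporter cells; 16 hr treatment at 37C, then luminescence after 30 min with Amplite at room temperature.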

[2] = qHTS assay for small molecule agonists of the p53 signaling pathway - cell viability (AID 651633; calls by dose curve;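 note: p53RE-bla HCT reporter cells with a stable beta-lactamase p53 reporter; nearly all actives have a fitted effect of over 30% in size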)
Summary of the method: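 p53RE-bla cells were treated with compound for 16 hours at 37 C. Cytotoxicity was then measured as CellTiter-Glo luminescence after 30 min at room temperature.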

[3] = qHTS assay to test for compound auto fluorescence at 590 nm (red) in HepG2 cells (AID 720674)
Summary of the method: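 Seeding: 2,000 HepG2 cells/well, MEM/10% FBS, overnight 37 C. Dosing: compound vs DMSO. Incubation: 1 hr, 37 C, 5% CO2. Read: fluorescence 540 ex/590 em, Rose Bengal sodium as red reference.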

[4] = qHTS assay to test for compound auto fluorescence at 535 nm (green) in HepG2 cells (AID 720675)
[5] = qHTS assay to test for compound auto fluorescence at 460 nm (blue) in HEK293 cells (AID 720678)
Summary of the method: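 HEK293 cells (2,000/well, medium with 10% dialyzed FBS) attached 4-5 hr, then exposed to compound overnight at 37C, 5% CO2. Blue fluorescence read at 405/460 nm, with triamterene as reference fluorophore.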

[6] = qHTS assay to test for compound auto fluorescence at 590 nm (red) in HEK293 cells (AID 720679)
Summary of the method: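 HEK293 cells (2,000/well, 10% dialyzed FBS) attached 4-5 hr, then dosed with compound or DMSO and incubated overnight at 37C, 5% CO2. Red fluorescence read at 540/590 nm, Rose Bengal sodium as reference fluorophore.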

[7] = qHTS assay to test for compound auto fluorescence at 535 nm (green) in HEK293 cells (AID 720680)
[8] = qHTS assay to test for compound auto fluorescence at 460 nm (blue) in HEK293 cell free culture (AID 720681)
Summary of the method: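 Compounds were added to cell-free DMEM with 10% FBS and fluorescence read directly. The blue channel used 405 nm excitation and 460 nm emission, with triamterene as the reference fluorophore.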

[9] = qHTS assay to test for compound auto fluorescence at 535 nm (green) in HEK293 cell free culture (AID 720682)
Summary of the method: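 Steps: dispense DMEM/10% FBS into empty wells; pin in compound or DMSO; measure fluorescence at 485/535 nm. Values are fluorescein equivalents.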

[10] = qHTS assay to test for compound auto fluorescence at 590 nm (red) in HEK293 cell free culture (AID 720683)
Summary of the method: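 Cell-free wells of DMEM with 10% FBS received compound, and intrinsic fluorescence was read at excitation/emission 540/590 nm. Values expressed as equivalence to Rose Bengal sodium.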

[11] = qHTS assay to test for compound auto fluorescence at 590 nm (red) in HepG2 cell free culture (AID 720684)
Summary of the method: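 Rose Bengal sodium served as the reference for red signal. Test compounds were dispensed into serum-containing MEM (10% FBS) without cells, and plates were read at 540/590 nm.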

[12] = qHTS assay to test for compound auto fluorescence at 460 nm (blue) in HepG2 cell free culture (AID 720685)
Summary of the method: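 Cell-free plates of MEM plus 10% FBS received 23 nL compound or DMSO vehicle; blue-channel (405/460 nm) intensity scored against triamterene as reference fluorophore.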

[13] = qHTS assay to test for compound auto fluorescence at 535 nm (green) in HepG2 cell free culture (AID 720686)
[14] = qHTS assay to test for compound auto fluorescence at 460 nm (blue) in HepG2 cells (AID 720687)
Summary of the method: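 HepG2 cells in MEM with 10% FBS, attached overnight at 37 C, were exposed to compound or DMSO for 1 hr at 37 C, 5% CO2. Blue fluorescence was read at 405/460 nm, with triamterene as reference fluorophore.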

[15] = target: Glucocorticoid receptor (Homo sapiens) (UniProt P04150); test: qHTS assay to identify small molecule agonists of the glucocorticoid receptor (GR) signaling pathway (AID 720691; active = well fitted activation curve with a large enough effect in the signal ratio in the repeat runs, not every such curve was filed as active; inconclusive = weak or mixed curves, or effect the other way; inactive = no such curve, though single readings can be large or run the other way; the % refers to the signal ratio; note: potency is the fitted concentration of half-maximal effect); conditions: GR-bla HeLa, beta-lactamase reporter ratio, 18 h; activation: at 62.4 µM (top of the series) unless noted
Summary of the method: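 Measures GR pathway activation through a GRE-beta-lactamase reporter stably integrated in HeLa cells, with 18 h compound treatment at 37 C and fluorescence detection using a FRET substrate.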

[16] = target: Glucocorticoid receptor (Homo sapiens) (UniProt P04150); test: qHTS assay to identify small molecule antagonists of the glucocorticoid receptor (GR) signaling pathway (AID 720692; active = well fitted inhibition curve with a large enough effect in the signal ratio in the repeat runs, not every such curve was filed as active; inconclusive = weak or mixed curves, or effect the other way; inactive = no such curve, though single readings can be large or run the other way; the % refers to the signal ratio; note: potency is the fitted concentration of half-maximal effect)
Summary of the method: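 Tox21 10K library screened in concentration-response for blockade of dexamethasone (5 nM final)-induced GRE-bla reporter activity in HeLa cells; 18 h treatment, fluorescence read.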

[17] = qHTS assay for small molecule disruptors of the mitochondrial membrane potential - cell viability (AID 720634; calls by dose curve;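 note: human HepG2 liver cancer cells; nearly all actives have a fitted effect of over 20% in size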)
Summary of the method: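 In this qHTS format, HepG2 cells plated overnight were pinned with compound, incubated 1 hr, and assayed for ATP luminescence with CellTiter-Glo after m-MPI dye addition.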

[18] = qHTS assay for small molecules that induce genotoxicity in human embryonic kidney cells expressing luciferase-tagged ATAD5 - cell viability (AID 651634; calls by dose curve; note: nearly all actives have a fitted effect of over 25% in size; note: potency is the fitted concentration of half-maximal effect)
Summary of the method: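 15.5 hr compound or vehicle exposure of HEK293T cells expressing luciferase-tagged ATAD5 at 37C; live-cell protease activity is read by fluorescence after 30 min of CellTiter-Fluor.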

[19] = qHTS assay for small molecule disruptors of the mitochondrial membrane potential (AID 720635)
Summary of the method: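 HepG2 cells exposed to compound 1 hr at 37C, then Mito-MPS dye 30 min. Ratio read of aggregate (540/590 nm) versus monomer (490/535 nm) fluorescence.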
% is set by controls: 0 for no effect and ±100 for the full control effect.

Sequence of Glucocorticoid receptor (Homo sapiens) (P04150 whole entry, looked up): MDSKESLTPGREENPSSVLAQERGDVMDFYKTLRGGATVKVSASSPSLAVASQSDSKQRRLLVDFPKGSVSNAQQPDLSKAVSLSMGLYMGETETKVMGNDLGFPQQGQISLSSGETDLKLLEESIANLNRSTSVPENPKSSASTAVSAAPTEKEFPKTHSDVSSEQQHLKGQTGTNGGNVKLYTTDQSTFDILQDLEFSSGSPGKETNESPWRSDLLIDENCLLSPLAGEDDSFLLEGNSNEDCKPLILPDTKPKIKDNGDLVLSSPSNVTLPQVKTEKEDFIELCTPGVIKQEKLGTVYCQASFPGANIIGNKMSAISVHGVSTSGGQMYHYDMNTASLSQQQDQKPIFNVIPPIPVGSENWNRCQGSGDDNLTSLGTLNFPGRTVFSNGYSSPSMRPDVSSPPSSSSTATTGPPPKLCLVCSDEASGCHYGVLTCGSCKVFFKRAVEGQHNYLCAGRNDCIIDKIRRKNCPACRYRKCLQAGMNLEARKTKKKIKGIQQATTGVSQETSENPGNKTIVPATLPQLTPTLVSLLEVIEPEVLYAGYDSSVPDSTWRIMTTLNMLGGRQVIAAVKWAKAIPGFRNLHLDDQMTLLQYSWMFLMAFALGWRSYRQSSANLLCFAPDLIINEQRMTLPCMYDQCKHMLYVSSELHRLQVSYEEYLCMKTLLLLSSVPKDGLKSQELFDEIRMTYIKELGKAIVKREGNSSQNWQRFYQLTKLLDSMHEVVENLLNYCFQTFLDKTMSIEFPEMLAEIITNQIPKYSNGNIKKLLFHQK

Cc1oc(-c2ccccc2)nc1CCOc1cccc2c1ccn2CCC(=O)O
inactive: Potency [1] | Potency [2] | Potency [3] | Potency [4] | outcome [5] | Potency [6] | outcome [7] | outcome [8] | outcome [9] | Potency [10] | Potency [11] | outcome [12] | Potency [13] | outcome [14] | Potency [15] | Potency [16]

COc1cc2c(cc1OC)C(C(C(=O)N(CCc1ccc(OC)c(OC)c1OC)CCc1ccc(OC)c(OC)c1OC)c1ccccc1)=NCC2 (stereo not drawn)
inactive: Potency [1] | Potency [2] | Potency [17] | Potency [3] | Potency [4] | outcome [5] | Potency [6] | outcome [7] | outcome [8] | outcome [9] | Potency [10] | Potency [11] | Potency [13] | outcome [14]

CCCOC(C(=O)OC1CCN(C)CC1)(c1ccccc1)c1ccccc1
inactive: Potency [1] | Potency [2] | Potency [18] | Potency [3] | Potency [4] | outcome [5] | Potency [6] | outcome [7] | outcome [8] | outcome [9] | Potency [10] | Potency [11] | Potency [13] | outcome [14] | Potency [16]

CCOC(=O)C1=C[C@]2(CC)CCCN3CCc4c(n1c1ccccc41)[C@@H]32
inactive: Potency [1] | Potency [2] | Potency [18] | Potency [17] | Potency [4] | Potency [6] | outcome [7] | outcome [8] | outcome [9] | Potency [10] | Potency [11] | Potency [13] | outcome [14] | Potency [16]

CN1CCC(N(Cc2cccs2)c2ccccc2)CC1
inactive: Potency [1] | Potency [2] | Potency [18] | Potency [17] | Potency [3] | Potency [4] | Potency [6] | outcome [7] | outcome [8] | outcome [9] | Potency [10] | Potency [11] | outcome [12] | Potency [13] | outcome [14] | Potency [15]

COc1cc2nc(N(C)CCCNC(=O)C3CCCO3)nc(N)c2cc1OC (stereo not drawn)
inactive: Potency [1] | Potency [2] | Potency [18] | Potency [17] | fluorescence, relative to Rose Bengal [3] -0.119% [at 18.6 µM] | fluorescence, % of fluorescein control [4] -0.0701% [at 18.6 µM] | fluorescence, % of triamterene [5] -0.108% [at 18.6 µM] | fluorescence, % of fluorescent control [6] -0.585% [at 18.6 µM] | fluorescence, % of fluorescent control [8] -0.0154% [at 18.6 µM] | activity change [9] -0.131% [at 18.6 µM] | fluorescence, % of fluorescent control [10] -0.206% [at 18.6 µM] | fluorescence, % of Rose Bengal [11] -0.324% [at 18.6 µM] | fluorescence, % of fluorescent control [12] -0.0022% [at 18.6 µM] | fluorescence, % of fluorescein control [13] -0.0969% [at 18.6 µM] | fluorescence, % of fluorescent control [14] 0.136% [at 18.6 µM] | Potency [15] | Potency [16]

CC(C)(CO)[N+](=O)[O-]
inactive: Potency [1] | Potency [2] | Potency [18] | Potency [3] | Potency [4] | outcome [5] | Potency [6] | outcome [7] | outcome [8] | outcome [9] | Potency [10] | Potency [11] | outcome [12] | outcome [14] | Potency [16]

C#Cc1cccc(Nc2ncnc3cc(OCCOC)c(OCCOC)cc23)c1
inactive: Potency [1] | Potency [17] | Potency [4] | outcome [5] | Potency [6] | outcome [8] | outcome [9] | Potency [10] | Potency [11] | outcome [12] | Potency [13] | outcome [14]
active: Potency [15] 26.8 µM [inconclusive]

C=CC(=O)OCCOCCOC(=O)C=C
inactive: Potency [19] | Potency [3] | Potency [4] | outcome [5] | Potency [6] | outcome [7] | outcome [8] | outcome [9] | Potency [10] | Potency [11] | outcome [12] | outcome [14]
active: Potency [18] 61.4 µM

O=C(CS)Nc1ccccc1
inactive: Potency [1] | Potency [3] | Potency [4] | outcome [5] | Potency [6] | outcome [7] | outcome [8] | outcome [9] | Potency [10] | Potency [11] | outcome [14]

COc1cccc(N(C)C(=S)Oc2ccc3c(c2)CCCC3)n1
inactive: Potency [18] | Potency [3] | outcome [5] | Potency [6] | outcome [7] | outcome [8] | outcome [9] | Potency [10] | Potency [11] | Potency [13] | outcome [14]

CCCCOC(=O)CCCCCCCC(=O)OCCCC
inactive: Potency [2] | Potency [18] | Potency [17] | Potency [3] | Potency [4] | outcome [5] | Potency [6] | outcome [8] | outcome [9] | Potency [10] | Potency [11] | Potency [13] | outcome [14]

C=CC(=O)OCCOCCOCCOCCOC(=O)C=C
inactive: Potency [2] | Potency [17] | Potency [3] | Potency [4] | outcome [5] | Potency [6] | outcome [8] | outcome [9] | Potency [10] | Potency [11] | outcome [14] | Potency [15]
active: Potency [18] 54.8 µM

CC(C)(COC(=O)c1ccccc1)COC(=O)c1ccccc1
inactive: Potency [2] | Potency [18] | Potency [17] | Potency [4] | outcome [5] | Potency [6] | outcome [7] | outcome [8] | outcome [9] | Potency [10] | Potency [11] | outcome [12] | Potency [13] | outcome [14] | Potency [15]

Cc1cccc(C)c1OCC(=O)N[C@@H](Cc1ccccc1)[C@@H](O)C[C@H](Cc1ccccc1)NC(=O)[C@H](C(C)C)N1CCCNC1=O
inactive: Potency [1] | Potency [17] | Potency [3] | Potency [4] | outcome [5] | Potency [6] | outcome [7] | outcome [8] | outcome [9] | Potency [10] | Potency [11] | outcome [12] | Potency [13] | outcome [14] | Potency [15]
active: Potency [18] 26.6 µM | Potency [16] 23.9 µM

COc1cc(Cl)c(OC)cc1N
inactive: Potency [18] | Potency [17] | Potency [3] | Potency [4] | outcome [5] | Potency [6] | outcome [7] | outcome [8] | outcome [9] | Potency [10] | Potency [11] | outcome [12] | Potency [13] | outcome [14] | Potency [16]
